This passage reports Inhibition results from ChEMBL document CHEMBL1157539, “Thousands of chemical starting points for antimalarial lead identification” (Nature, 2010).

Type in all cases: functional
For test [1], the system named is Plasmodium falciparum. Put plainly: GSK_TCMDC: Inhibition of Plasmodium falciparum 3D7 in whole red blood cells, using parasite LDH activity as an index of growth. Test compounds present at 2uM.
The test system of test [2] is Plasmodium falciparum. As to the kind of experiment: GSK_TCMDC: Inhibition of Plasmodium falciparum Dd2 in whole red blood cells, using parasite LDH activity as an index of growth. Test compounds present at 2uM.
The next test concerns HepG2. Put plainly: GSK_TCMDC: Percent inhibition of human HepG2 cell line. Test compounds present at 10uM.

Structures are written as SMILES.

For orientation: Inhibition means how much of the control response was suppressed. Higher therefore signals a response far below the control.

Take `COc1ccc2c(c1)CCN(CCN1CCC(CNC(=O)c3ccc(-c4ccc(C#N)cc4)cc3)CC1)C2`: the Inhibition in the test on Plasmodium falciparum [1] was determined as 100%; in the test with Plasmodium falciparum [2] it was 51%; in the test on HepG2, 40%.
In the same order, the values of `COc1cccc2cc(C(=O)N[C@@H](CC(C)C)C(=O)NC(/C=N/NC(=O)c3ccccc3)CCc3ccccc3)oc12` (stereo partly drawn) are 88%, 73% and 8%.
The corresponding values for `C=CCc1cc(Cc2cnc(N)nc2N)cc(CCC)c1OC` are 83%, 1% and 3%.
In the same order, the values of `Cc1cccc2nc(-c3ccc(-c4ccc(CNC(C)C)cc4)cc3)[nH]c12.O=C(O)C(F)(F)F` are 99%, 62% and 12%.
Take `CC(C)C[C@H](NC(=O)c1ccc(OCCN2CCOCC2)cc1)C(=O)N[C@H](/C=N/N1CC(=O)NC1=O)CCc1ccccc1`: the Inhibition in the test on Plasmodium falciparum [1] turned out to be 88%; in the test with Plasmodium falciparum [2], 67%; in the test with HepG2 it was 10%.
The corresponding values for `O=C(/C=C/c1ccc(Cl)c(Cl)c1)NCCCCCN1CCCN(C(=O)Nc2ccc(C(F)(F)F)cc2)CC1` are 100%, 7% and 31%.
The corresponding values for `CCC(C)c1ccc(Nc2nc(C)cc(N(CC)CCCN3CCCCC3)n2)cc1.O=C(O)C(F)(F)F` (stereo not drawn) are 100%, 83% and 55%.
Turning to `CCCN(CCC)c1nn2c(=O)c(C(=O)N3CCN(Cc4ccccc4)CC3)cnc2s1`, the Inhibition in the test on Plasmodium falciparum [1] is recorded as 84%; in the test on Plasmodium falciparum [2], 89%; in the test on HepG2, 0%.
In the case of `O=C(Nc1cccc(CN2CCN(Cc3ccc(O)cc3)CC2)c1)c1ccc(-c2ccccc2)cc1.O=C(O)C(F)(F)F`, the values for the Inhibition in the test on Plasmodium falciparum [1], in the test with Plasmodium falciparum [2] and in the test with HepG2 were 100%, 67% and 40%, respectively.
Consider `Cc1ccc(C(=O)Cn2nc(-c3ccc(C)c(S(=O)(=O)N4CCCC4)c3)ccc2=O)cc1`, for which the Inhibition was 94% with Plasmodium falciparum [1], 70% with Plasmodium falciparum [2] and 0% with HepG2.
The corresponding values for `CCN(CC)CCN(Cc1ccc(-c2ccc(C(F)(F)F)cc2)cc1)C(=O)Cn1nc(-c2ccc(C(F)(F)F)cc2)ccc1=O` are 100%, 83% and 44%.
For `CCOC(=O)c1cnc2c(OC)cc(OC)c(Cl)c2c1Nc1ccccc1`, the values for the Inhibition in the test on Plasmodium falciparum [1], with Plasmodium falciparum [2] and with HepG2 were 99%, 100% and 13%, respectively.
Take `N#Cc1cccc(C(=O)NC2CCN(c3ccnc(Nc4ccc(F)cc4)n3)C2)c1` (stereo not drawn): the Inhibition is 98% in the test on Plasmodium falciparum [1], 91% with Plasmodium falciparum [2] and 4% in the test on HepG2.
As for `CCC(CO)NCC(O)Cn1c2ccc(Br)cc2c2cc(Br)ccc21` (stereo not drawn), the Inhibition was found to be 100% in the test on Plasmodium falciparum [1], 87% in the test on Plasmodium falciparum [2] and 18% with HepG2.
The corresponding values for `CO/C(=C\C=C\c1cc2cc(Cl)c(Cl)cc2[nH]1)C(=O)NC1CCN(CCOc2ccccc2)CC1` are 100%, 94% and 35%.
As for `Cl.O=C(Nc1ccncc1)Nc1ccc2c(c1)CCN(C1CCC1)CC2`, the Inhibition in the test on Plasmodium falciparum [1] stood at 87%; in the test on Plasmodium falciparum [2], 4%; in the test on HepG2 it was 0%.
In the same order, the values of `N#Cc1cccc(C(=O)N2CCOC(CCN3CCC(c4ccccc4)CC3)(c3ccc(Cl)c(Cl)c3)C2)c1` (stereo not drawn) are 87%, 49% and 51%.
With `Cc1nnsc1C(=O)Nc1cccc(-c2ccc(-c3nc4ccccc4[nH]3)cc2)c1`, the Inhibition with Plasmodium falciparum [1] amounted to 100%; with Plasmodium falciparum [2] it was 58%; with HepG2 it was 48%.
The corresponding values for `CCc1c(CCNCCCCCCNC(C)(C)Cc2ccc3c(c2CC)OCO3)ccc(OC)c1OC.Cl` are 100%, 50% and 100%.
The corresponding values for `CC1CCCCN1CCCNC(=O)c1cccc(-c2cc3cc(Cl)c(Cl)cc3[nH]2)c1.O=C(O)C(F)(F)F` (stereo not drawn) are 94%, 7% and 22%.
In the same order, the values of `COc1ccc(-c2nc(NC(=O)CS(=O)(=O)c3ccc(F)cc3)sc2C)cc1` are 100%, 99% and 20%.
For `Cc1cc(NCCC(=O)Nc2ccccc2)nc(NCc2ccccc2C)n1.O=C(O)C(F)(F)F`, the Inhibition worked out at 100% with Plasmodium falciparum [1], 57% with Plasmodium falciparum [2] and 6% in the test with HepG2.
The corresponding values for `O=C(NC1CCN(Cc2ccccc2O)C1)c1ccc(-c2ccccc2)cc1.O=C(O)C(F)(F)F` (stereo not drawn) are 99%, 25% and 0%.
In the case of `CCCCC(=O)Nc1nonc1-c1ccc(OCC)c(OCC)c1`, the Inhibition is listed as 100% with Plasmodium falciparum [1], 95% in the test with Plasmodium falciparum [2] and 9% in the test on HepG2.
The corresponding values for `N#CCSc1nnc(-c2ccccc2)c2ccccc12` are 84%, 73% and 5%.
The corresponding values for `O=C(c1cccs1)N1N=C(c2cccs2)CC1c1cccc([N+](=O)[O-])c1` (stereo not drawn) are 95%, 27% and 5%.
In the same order, the values of `Cc1nn(C)cc1C(C)Nc1nncc(-c2ccc(C(F)(F)F)cc2)n1` (stereo not drawn) are 100%, 99% and 0%.
Turning to `CCCCCc1ccc(N2C(N)=NC(N)=NC2(C)C)cc1.Cl`, the results for the Inhibition in the test on Plasmodium falciparum [1], in the test with Plasmodium falciparum [2] and in the test on HepG2 were 95%, 1% and 59%, respectively.
As for `COc1ccc2nccc(N3CCN(CCNCc4ccc5c(n4)NC(=O)CO5)CC3)c2n1.Cl`, the Inhibition in the test on Plasmodium falciparum [1] is 98%; in the test on Plasmodium falciparum [2], 12%; in the test with HepG2, 10%.
In the same order, the values of `COc1ccc(Nc2nccc(N3CCC(NC(=O)c4cccc(C#N)c4)C3)n2)cc1` (stereo not drawn) are 92%, 93% and 6%.
The corresponding values for `COc1ccc(Oc2ccccc2CNCC2CCN(CC3CCCCC3)CC2)cc1.O=C(O)C(F)(F)F` are 85%, 28% and 34%.
